Compound activity deposited in PubChem BioAssay by several laboratories.
DAT uptake mod = modulates human dopamine transporter uptake under cocaine. B-score at 10 µM. LLC-PK1 hDAT cells, [14C]-dopamine uptake with cocaine IC80; actives deviate in either direction. Q01959. actives 1.3% (n = 110,000). AID 449768;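 active = Z score or B-score, a plate-position-corrected score, falls beyond the plate's 99.7% confidence bounds, in either direction; inactive = both scores lie inside the 99.7% bounds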;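 also: scored against the spread of the other compound wells on the same plate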
CYP2C19 activ = increases human CYP2C19 enzyme activity; P33261; 96,000 tested, under 10 active; AID 1025; recombinant CYP2C19, luciferin-H EGE luminescence; stronger effect = higher value; 0 = fully inhibited enzyme, 1 = untreated enzyme; activation factor at 5 µM;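 active = activation factor of at least 2 at 5 µM in the primary screen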;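 also: 0 = wells with 2.5 mM tranylcypromine and 1 = vehicle-only wells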
CYP2C19 inhib = blocks human cytochrome P450 2C19. P33261. CYP2C19 Supersomes, luciferin-H EGE luminescence, 30 min. inhibition, % at 5 µM. actives 21% (n = 96,000). AID 778;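 active = CYP2C19 inhibition above a set limit at 5 µM in the primary screen, cut at about 50% in these data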;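 also: plate controls were negative control wells for no effect and 2.5 mM tranylcypromine positive control for full effect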
CYP2C9 inh = inhibitors of human CYP2C9. actives 20% (n = 96,000). inhibition, % at 5 µM. CYP2C9 Supersomes, luciferin-H conversion, luminescence. P11712;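 active = blocking of liver enzyme CYP2C9 beyond about 50% at 5 µM, limit read from the data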
Target sequence (P11712 whole entry, looked up): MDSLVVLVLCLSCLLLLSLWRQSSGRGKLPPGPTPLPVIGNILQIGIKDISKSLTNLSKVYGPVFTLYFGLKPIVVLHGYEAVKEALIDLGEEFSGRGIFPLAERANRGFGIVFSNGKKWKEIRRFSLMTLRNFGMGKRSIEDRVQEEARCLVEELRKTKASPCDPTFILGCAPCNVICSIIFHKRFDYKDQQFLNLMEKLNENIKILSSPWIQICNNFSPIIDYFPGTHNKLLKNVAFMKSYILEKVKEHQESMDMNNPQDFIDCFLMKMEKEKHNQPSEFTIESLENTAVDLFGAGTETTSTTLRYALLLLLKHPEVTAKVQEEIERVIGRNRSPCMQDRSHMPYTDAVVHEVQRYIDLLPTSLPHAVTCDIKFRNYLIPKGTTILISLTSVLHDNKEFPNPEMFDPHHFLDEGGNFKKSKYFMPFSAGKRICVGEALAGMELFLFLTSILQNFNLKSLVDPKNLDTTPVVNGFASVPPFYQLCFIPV
CYP2C9 act = activators of human CYP2C9 | actives 1.4% (n = 96,000) | recombinant CYP2C9, luciferin-H conversion, luminescence; stronger effect = higher value; factor 1 = untreated enzyme, 0 = blocked | activation factor at 5 µM | P11712;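 active = activation factor of 2 or more for CYP2C9 at a 5 µM dose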;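 also: 0 = sulfaphenazole-blocked wells and 1 = vehicle-only wells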
D1 allo mod = allosteric modulators of human D1 dopamine receptor; P21728; HEK293 D1, CRE-luciferase, dopamine EC30 potentiation; actives deviate in either direction; B-score at 10 µM; AID 641; actives 5.9% (n = 58,000);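 active = luminescence count or its row- and column-corrected plate score outside the 99.7% band of the plate's sample wells, on either side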
* hit, by the source's call; x = no result given. In the library only some 28% were active in any assay of this set; here they are far more common.

SMILES	DAT uptake mod	CYP2C19 activ	CYP2C19 inhib	CYP2C9 inh	CYP2C9 act	D1 allo mod
O=C(CSC(=S)N1CCOCC1)N1N=CCC1c1ccccc1 (stereo not given)	-0.018	1	0	15	0.8	x
CC(C(=O)NC(=O)NC1CCCCC1)N1CCN(c2ccccn2)CC1 (stereo not given)	-0.53	0.7	25	57*	0.4	0.078
COc1ccc(-c2nn3c(C4CCCCC4)nnc3s2)cc1OC	1.6	0.3	74*	64*	0.4	x
O=C(CSc1nc2ccccc2c(=O)[nH]1)N1CCCCCC1	1.2	0.9	12	25	0.8	-0.05
C[C@H](NC(=O)Nc1ccc2c(c1)OCCO2)C(=O)O	-0.62	1.1	-12	-4	1	-0.64
Cc1ccc(N2C(=O)C3CC(c4ccccc4)=C4C5C=CC(C6C(=O)N(c7ccc(C)cc7C)C(=O)C56)C4C3C2=O)c(C)c1 (stereo not given)	-1.3	0.9	13	85*	0.2	x
O=C(CN1CCCCC1)Nc1cccc(Br)c1	-0.8	0.7	33	-6	1.1	x
O=c1c2cc(N3CCOCC3)ccc2[nH]c(=S)n1Cc1ccco1	-0.65	0.7	28	53*	0.5	2
CCC(SC1=N/C(=C/c2ccccc2OC)C(=O)N1c1ccccc1)C(=O)Nc1cc(C)on1 (stereo not given)	-0.0046	0.8	24	67*	0.3	x
OC1(c2cccc(C(F)(F)F)c2)CCN(c2ncnc3c2[nH]c2ccccc23)CC1	x	x	x	x	x	0.39
CCn1c(SCC(=O)Nc2cc(F)ccc2C)nnc1-c1ccccc1O	-0.19	0.1	95*	81*	0.2	-0.44
COc1ccc(-c2nc(C)ncc2-c2csc(C)n2)c(O)c1	-0.14	0.5	54*	11	0.9	x
CSc1nsc(/C=C/Nc2ccc(C)cc2)c1C#N	0.63	0.9	7	27	0.7	x
O=C1c2ccccc2C(=O)N1Cc1nn2c(-c3ccc(Cl)cc3)nnc2s1	1.2	0.7	34	-22	1.2	0.022
Cc1cc(=O)[nH]c(SCC(=O)Nc2cccc3ccccc23)c1C#N	-0.81	0.7	26	86*	0.1	x
CCSc1nnc(NC(NC(=O)c2ccco2)(C(F)(F)F)C(F)(F)F)s1	0.11	0.9	7	90*	0.1	-0.029
COc1ccc(Cl)cc1NC(=O)CC(C)=O	0.011	0.9	8	-261	3.6*	0.31
COc1ccc(NC(=O)CCn2nc(C)cc2C)cc1	-0.32	0.3	68*	-43	1.4	0.48
CCCc1cc(C(=O)OC)c(NC(=O)c2cc(C)on2)s1	-0.67	x	x	x	x	x
O=C(Nc1ccccc1N1CCCCC1)c1ccc(N2C(=O)c3ccccc3C2=O)cc1	1.4	0.5	49	55*	0.5	x
COc1ccc(-c2cn3c(C)c(C(=O)N4CCN(c5ccc(OC)cc5)CC4)sc3n2)cc1	x	x	x	x	x	-0.48
CCOc1cc(CNC(C)C)c(Cl)cc1OCC(=O)NCCc1ccccc1	-1.5	0.2	77*	33	0.7	x
COC(=O)c1[nH]c2cc(C)ccc2c1NC(=O)CN1CCN(c2ccccc2OC)CC1	1.6	0.8	24	30	0.7	0.14
CC1=C(C(=O)OC(C)C)C(c2ccc(F)cc2)NC(=O)N1 (stereo not given)	0.25	0.2	85*	30	0.7	0.2
COc1ccc(-c2nc3ccccc3n2Cc2ccccc2)cc1	0.67	0.2	76*	96*	0	x
SMILES	DAT uptake mod	CYP2C19 activ	CYP2C19 inhib	CYP2C9 inh	CYP2C9 act	D1 allo mod
COC(=O)c1ccc(CSc2nnc(CNC(=O)c3cccs3)o2)o1	0	0.6	38	29	0.7	0.66
COc1cccc(NC(=O)COc2ccc(S(=O)(=O)NC(C)C)cc2)c1	-0.066	x	x	x	x	x
CCC1Oc2ccc(C)cc2N(CC(=O)NCCC2=CCCCC2)C1=O (stereo not given)	-0.12	0	99*	25	0.7	-0.55
Oc1oc(-c2ccccc2)nc1C=NCc1ccccc1	1	0.2	78*	69*	0.3	x
CCOc1ccc(CCNC(=O)CCCN2C(=O)c3ccccc3C2=O)cc1OCC	-1.1	1	3	20	0.8	x
CCOC(=O)c1sc2nc3n(c(=O)c2c1C)CCCCC3	0.5	0.3	74*	57*	0.4	0.91
COc1ccc(CNC(=O)C(C)Cc2ccccc2)cc1O (stereo not given)	0.25	x	x	x	x	x
COc1ccc(NS(=O)(=O)c2ccc(NS(C)(=O)=O)cc2)cc1	0.52	0.8	17	16	0.8	-0.18
O=C(NC(=O)c1ccncc1)NC(c1ccccc1)c1ccccc1	-0.0055	0.7	34	34	0.7	x
O=C(NC1CC1)C1=C[C@@H](c2c[nH]c3ccccc23)C[C@@H](OCc2ccc(CO)cc2)O1	2.3	x	x	x	x	x
COc1ccc(C(=O)N2CCCCC2)cc1S(=O)(=O)Nc1cccc(C(=O)O)c1	-1.3	x	x	x	x	x
CC1CCCCC1NC(=O)Cn1nnc(-c2ccc(Cl)cc2)n1 (stereo not given)	-0.67	0.3	71*	-8	1.1	-0.042
CN(C)c1ccc(N2[C@@H](CC(=O)O)c3cc(C(F)(F)F)ccc3S2(=O)=O)cc1	-0.35	x	x	x	x	x
Oc1ccccc1-c1cc(-c2ccco2)[nH]n1	1.1	0.6	38	51*	0.5	x
O=C(NCCN1CCOCC1)c1ccc2c(c1)ncn2C1CCCCC1	0.46	1	-3	8	0.9	0.14
COc1cc(Br)cc(CN2CCN(C/C=C/c3ccccc3)CC2)c1O	-1	0.4	60*	35	0.6	-1
CCOc1ccc(S(=O)(=O)N2CCN(C(=O)c3sccc3C)CC2)cc1	0.33	0.3	74*	32	0.7	x
CC(=O)c1ccc(C(C)(C)c2ccc(C(C)=O)s2)s1	0.13	0.7	29	50*	0.5	-0.2
c1ccc(C(Cc2nc(-c3ccncc3)no2)c2ccccc2)cc1	x	0	98*	90*	0.1	-3
Brc1cc2[nH]cnc2c2ccccc12	-1.3	0.5	50*	-21	1.2	-0.39
c1ccc(-c2nc(-c3ccncc3)no2)cc1	-1.1	0.1	94*	23	0.8	-0.9
